Reference: PubChem BioAssay (NCI)
Compounds without any hit were thinned out: in the full panel of roughly 83,000, 20% have a hit.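 Treatment: one concentration, 48 hours, 96-well format. Scoring: percent growth, with anything below 10 considered active.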 The source made the active and inactive calls.

tested on: CCRF-CEM leukemia; assay: NCI-60 one-dose screen, 48 h (100 = growth as untreated, 0 = no growth, -100 = all killed); details: 10 µM unless noted

SMILES | growth
COc1ccc(/C=C/C(c2cc(OC)c(OC)c(OC)c2)n2cncn2)cc1O (centres undefined) | 6.31% (active)
COc1ccc(-c2cn(Cc3cc4ccccc4s3)nn2)cc1OCCN1CCCCC1 | 62.2% (inactive)
COc1ccc(-c2nc3c(c(-c4ccc(Cl)cc4)nn3-c3ccccc3)c(-c3ccccc3)c2C#N)cc1 | 102% (inactive)
COc1ccc2c(c1)CC[C@@H]1[C@@H]2CC[C@]2(C)C3C(=CC(COC(C)=O)C4C(=O)N(c5ccc(Cl)cc5)C(=O)C43)C[C@@H]12 (some centres undefined) | 75.5% (inactive)
COc1cc(/C=C/C(=O)N2CCN(C(=O)c3cc(OC)c(OC)c(OC)c3)CC2)ccc1OCCCOc1cc2c(cc1OC)C(=O)N1CCC[C@H]1C=N2 | -1.17% (active)
CSc1nc2ccc(C)cc2cc1/C=C1/C=C(c2ccccc2)NC1=O | 48.3% (inactive)
Cc1ccc2c(c1)sc1nc(-c3c[nH]c4ccccc34)c(Nc3ccccc3)n12 | 107% (inactive)
N=C(N)c1ccc(-c2ccc(-c3ccccc3)o2)o1 | 15.4% (inactive)
CN1C(=O)N2CN3CCCN(C3)CN3C(=S)NC1C23 (centres undefined) | 90.2% (inactive)
Clc1ccc(-c2cc(-c3ccccc3)nc(N3CCN(CCCNc4ccnc5cc(Cl)ccc45)CC3)n2)cc1 | 2.6% (active)
COc1cc(/C=C/c2cc(/C=C/c3ccc(O)c(OC)c3)n(C(=O)Nc3ccc(Cl)cc3)n2)ccc1O | 4.45% (active)
N#Cc1c(-c2ccccc2)nc2c(c(-c3ccc(Cl)cc3)nn2-c2ccccc2)c1-c1ccc([N+](=O)[O-])cc1 | 90.6% (inactive)
COc1ccc(Oc2ccc(/C=C/C(=O)c3cc4ccccc4oc3=O)cc2)cc1 | 28.1% (inactive)
O=[N+]([O-])c1c(O)c(Cl)cc(Cl)c1Cl | 106% (inactive)
O=S(O)c1cc(Cl)cc(Cl)c1OCc1ccccc1 | 102% (inactive)
Cc1oc(-c2ccc(Cl)cc2)nc1C1=NN(C(=O)c2ccncc2)C(c2ccccc2)C1 (centres undefined) | 93.4% (inactive)
CS(=O)(=O)c1ccc(-c2nc3ccccc3n2CC(=O)N/N=C/c2ccccc2)cc1 | 104% (inactive)
CCCn1c(=S)sc2c(NNC(C)=O)nc(C)nc21 | 88% (inactive)
N#CSc1c[nH]c2ccc(/C=C/C(=O)/C=C(O)/C=C/c3ccc4[nH]cc(SC#N)c4c3)cc12 | 2.04% (active)
Fc1cccc(-c2nc(-c3c[nH]c4ncccc34)cs2)c1 | 72% [100 µM] (inactive)

SMILES | growth
COc1ccc(Oc2ccc(/C=C/C(=O)c3ccc(OC)c(OC)c3)cc2)cc1 | 70.3% (inactive)
CCCCn1c(NC(C)=O)c(S(=O)(=O)c2ccccc2)c2nc3ccccc3nc21 | 77.7% (inactive)
COc1cc(O)c2c(=O)c3c(CC=C(C)C)cc(OC)c(O)c3oc2c1 | 16.5% (inactive)
CC12OC(CC(O)C1O)n1c3ccccc3c3c4c(c5c6ccccc6n2c5c31)C(=O)N(CCN1CCCC1)C4=O (centres undefined) | 20.3% (inactive)
C=C1CC[C@@H]2C(C)(C)[C@H](O)CC[C@@]2(C)[C@@H]1COc1ccc2ccc(=O)oc2c1 | 26.2% (inactive)
COc1c2c(cc3c1C(=O)N[C@@H]1[C@@H](O)[C@@H](O)[C@H](O)C[C@@H]31)OCCO2 | 105% (inactive)
C=C1C(=O)O[C@H]2[C@H]1CC/C(COC(=O)NCc1ccc(Cn3c(=O)sn(-c4ccccc4)c3=O)cc1)=C\CC[C@@]1(C)O[C@@H]21 | -9.16% (active)
Cc1nc2sc(C(=O)Nc3ccccn3)c(N)c2cc1C(C)O (centres undefined) | 49.6% (inactive)
c1cc(OCCN2CCCC2)ccc1CNc1ccc2nc(CCC3CCCCC3)[nH]c2c1 | 12.7% (inactive)
Cc1nc([P+](c2ccccc2)(c2ccccc2)c2ccccc2)c(N2CCCCC2)o1 | 21.2% (inactive)
COc1cc(/C=N/NC(=O)c2ccc(-n3cc(-c4ccccc4)nn3)cc2)cc(OC)c1OC | 55.1% (inactive)
C=CN(C(=O)N1CCN(c2cc3c(cc2F)c(=O)c(C(=O)O)cn3C2CC2)CC1)c1nc(-c2ccc(Cl)cc2)cs1 | 33.5% (inactive)
COc1ccccc1/C=C/C(=O)Nc1ccc(F)cc1 | 97.6% (inactive)
CC(C)c1ccc2c(c1)CC[C@H]1[C@](C)(C(=O)OCC#CCN3CCCC3)CCC[C@]21C | 6.39% (active)
COc1ccc2c(O)c(/C=C3\N=Nc4ncccc43)oc2c1C[C@@H]1CCNC[C@H]1F | -17.4% (active)
c1ccc2cc(Cn3cc(CSc4nc5ccccc5s4)nn3)ccc2c1 | 97.2% (inactive)
COCC(=O)Oc1cc(-c2ccc(C)cc2C)c(OC(=O)COC)c(-c2ccc(C)cc2C)c1 | 38.9% (inactive)
Cc1nc2ccccc2c(/C=C/c2ccc(F)cc2)c1C(=O)/C=C/c1ccccc1 | 7.91% (active)
O=C1C=C(SCCO)C(=O)c2ccccc21 | -14.4% (active)

tested on: MOLT-4 leukemia; assay: as above; details: 10 µM unless noted

SMILES | growth
COc1ccc(/C=C/C(c2cc(OC)c(OC)c(OC)c2)n2cncn2)cc1O (centres undefined) | 21.8% (inactive)
COc1ccc(-c2cn(Cc3cc4ccccc4s3)nn2)cc1OCCN1CCCCC1 | 53% (inactive)
COc1ccc(-c2nc3c(c(-c4ccc(Cl)cc4)nn3-c3ccccc3)c(-c3ccccc3)c2C#N)cc1 | 102% (inactive)
COc1ccc2c(c1)CC[C@@H]1[C@@H]2CC[C@]2(C)C3C(=CC(COC(C)=O)C4C(=O)N(c5ccc(Cl)cc5)C(=O)C43)C[C@@H]12 (some centres undefined) | 63.9% (inactive)
COc1cc(/C=C/C(=O)N2CCN(C(=O)c3cc(OC)c(OC)c(OC)c3)CC2)ccc1OCCCOc1cc2c(cc1OC)C(=O)N1CCC[C@H]1C=N2 | 7.57% (active)
CSc1nc2ccc(C)cc2cc1/C=C1/C=C(c2ccccc2)NC1=O | 44.1% (inactive)
Cc1ccc2c(c1)sc1nc(-c3c[nH]c4ccccc34)c(Nc3ccccc3)n12 | 98.7% (inactive)
N=C(N)c1ccc(-c2ccc(-c3ccccc3)o2)o1 | 15.6% (inactive)
CN1C(=O)N2CN3CCCN(C3)CN3C(=S)NC1C23 (centres undefined) | 111% (inactive)
Clc1ccc(-c2cc(-c3ccccc3)nc(N3CCN(CCCNc4ccnc5cc(Cl)ccc45)CC3)n2)cc1 | 2.31% (active)
COc1cc(/C=C/c2cc(/C=C/c3ccc(O)c(OC)c3)n(C(=O)Nc3ccc(Cl)cc3)n2)ccc1O | -2% (active)
N#Cc1c(-c2ccccc2)nc2c(c(-c3ccc(Cl)cc3)nn2-c2ccccc2)c1-c1ccc([N+](=O)[O-])cc1 | 97.1% (inactive)
COc1ccc(Oc2ccc(/C=C/C(=O)c3cc4ccccc4oc3=O)cc2)cc1 | 57.9% (inactive)
O=[N+]([O-])c1c(O)c(Cl)cc(Cl)c1Cl | 100% (inactive)
O=S(O)c1cc(Cl)cc(Cl)c1OCc1ccccc1 | 101% (inactive)
CS(=O)(=O)c1ccc(-c2nc3ccccc3n2CC(=O)N/N=C/c2ccccc2)cc1 | 117% (inactive)
CCCn1c(=S)sc2c(NNC(C)=O)nc(C)nc21 | 114% (inactive)
N#CSc1c[nH]c2ccc(/C=C/C(=O)/C=C(O)/C=C/c3ccc4[nH]cc(SC#N)c4c3)cc12 | -28.2% (active)

SMILES | growth
Fc1cccc(-c2nc(-c3c[nH]c4ncccc34)cs2)c1 | 71.8% [100 µM] (inactive)
COc1ccc(Oc2ccc(/C=C/C(=O)c3ccc(OC)c(OC)c3)cc2)cc1 | -9.69% (active)
COc1cc(O)c2c(=O)c3c(CC=C(C)C)cc(OC)c(O)c3oc2c1 | 25.6% (inactive)
CC12OC(CC(O)C1O)n1c3ccccc3c3c4c(c5c6ccccc6n2c5c31)C(=O)N(CCN1CCCC1)C4=O (centres undefined) | -3.23% (active)
C=C1CC[C@@H]2C(C)(C)[C@H](O)CC[C@@]2(C)[C@@H]1COc1ccc2ccc(=O)oc2c1 | 31.6% (inactive)
COc1c2c(cc3c1C(=O)N[C@@H]1[C@@H](O)[C@@H](O)[C@H](O)C[C@@H]31)OCCO2 | 99.6% (inactive)
C=C1C(=O)O[C@H]2[C@H]1CC/C(COC(=O)NCc1ccc(Cn3c(=O)sn(-c4ccccc4)c3=O)cc1)=C\CC[C@@]1(C)O[C@@H]21 | -5.87% (active)
Cc1nc2sc(C(=O)Nc3ccccn3)c(N)c2cc1C(C)O (centres undefined) | 64.1% (inactive)
Cc1nc([P+](c2ccccc2)(c2ccccc2)c2ccccc2)c(N2CCCCC2)o1 | 28.8% (inactive)
COc1cc(/C=N/NC(=O)c2ccc(-n3cc(-c4ccccc4)nn3)cc2)cc(OC)c1OC | 78.3% (inactive)
C=CN(C(=O)N1CCN(c2cc3c(cc2F)c(=O)c(C(=O)O)cn3C2CC2)CC1)c1nc(-c2ccc(Cl)cc2)cs1 | 58.2% (inactive)
COc1ccccc1/C=C/C(=O)Nc1ccc(F)cc1 | 88.1% (inactive)
CC(C)c1ccc2c(c1)CC[C@H]1[C@](C)(C(=O)OCC#CCN3CCCC3)CCC[C@]21C | 72.7% (inactive)
COc1ccc2c(O)c(/C=C3\N=Nc4ncccc43)oc2c1C[C@@H]1CCNC[C@H]1F | -9.39% (active)
COCC(=O)Oc1cc(-c2ccc(C)cc2C)c(OC(=O)COC)c(-c2ccc(C)cc2C)c1 | 21.7% (inactive)
Cc1nc2ccccc2c(/C=C/c2ccc(F)cc2)c1C(=O)/C=C/c1ccccc1 | 4.66% (active)
O=C1C=C(SCCO)C(=O)c2ccccc21 | 2.43% (active)
